Assay results published in PubChem BioAssay AID602346 (Broad Institute, 2012).
In all, about 340,000 compounds went through this assay and about 1,200 (0.35%) were called active. No stated cut-off is given here; in the data, active means inhibition above about 50% (passing the limit was not always enough); inconclusive means no clear call, values can overlap the other calls; inactive means below about 31%. Shown is part of a subset that was picked to be rich in actives.

Experiment: blockers of Vif multimerization in cells – imaging, HEK293T, single point, primary screen (AID 602346)
Settings: Vif self-association by quenched fluorescence, 24 h, at 7.49 µM, active compounds read high

Structure (SMILES) | inhibition
CC(C)Oc1ccc(CN2CCC2(C)C(=O)NCc2ccc(C(F)(F)F)cc2)cc1 (centres undefined) | -4.01% (inactive)
COc1ccc(C(C)(O)c2nc(-c3cc(F)cc(F)c3)cs2)cc1 (centres undefined) | -4.33% (inactive)
CCc1ccc(OCC(=O)NCC(c2ccc(Cl)cc2)N2CCCCC2)cc1 (centres undefined) | 58.2% (active)
Cc1ccc(CCC(=O)Nc2ncc(Cc3cc(Cl)ccc3Cl)s2)o1 | 144% (active)
Cc1ccccc1OCCOc1ccc([N+](=O)[O-])cc1/C=N/n1cnnc1 | 69.4% (active)
COc1ccc(CNC(=O)c2ccc(-c3cccnc3)c3ccoc23)cc1OC | -16.6% (inactive)
CSCCC(c1nnnn1Cc1ccccc1)N1CCN(C/C=C/c2ccccc2)CC1 (centres undefined) | -1.75% (inactive)
Cc1cc(=O)oc2c3c(cc(OCC(=O)NCC(O)c4ccccc4)c12)OC(C)(C)CC3 (centres undefined) | -17% (inactive)
CCOC(=O)C(=Cc1ccccc1)C(=O)c1ccccc1 | -5.2% (inactive)
CCN(CC)C(=O)C1=C(C)N(Cc2ccc(C(C)(C)C)cc2)C(=O)C(CC(=O)NCc2cccc3ccccc23)C1 (centres undefined) | -1.52% (inactive)
CCOC1=C2[C@H]([C@H]3C(=O)N(c4ccccc4)C(=O)[C@H]3C1)[C@@H](c1ccccc1)N(S(=O)(=O)c1ccc(C)cc1)[C@H]2c1ccccc1 | 6.5% (inactive)
C[C@H]1CN([C@@H](C)CO)C(=O)c2cc(C3=CCCCC3)cnc2O[C@@H]1CN(C)C(=O)Cc1ccccc1 | -21% (inactive)
CC(CN1CCOCC1)OC(=O)c1ccc(Cl)cc1Cl (centres undefined) | 4.38% (inactive)
O=C(NCCN1CCOCC1)c1ccccc1N1C(=O)[C@@H]2Cc3c([nH]c4ccccc34)C(c3cccc(Cl)c3)N2C1=O (some centres undefined) | 2.4% (inactive)
CC[C@@H]1Cc2cc(O)ccc2C2=C1c1ccc(O)cc1C[C@H]2CC | 85.1% (active)
O=C(NCc1cccc(Cl)c1)C1=CC=CN2CCS(=O)(=O)N=C12 | 52.6% (active)
CN(C)C(=S)Nc1ccc(Br)cc1Cl | 1.91% (inactive)
COc1cc(NC(=O)c2ccc(-c3csc(C)n3)cc2)c(OC)cc1Cl | 64% (active)
Cc1cc(C)cc(C(=O)NCCN2CCOCC2)c1 | -5.07% (inactive)
CCCCC(=O)N(C)c1c(CC)nc2c(OCc3ccc(Cl)cc3Cl)cccn12 | 1.33% (inactive)
COc1ccccc1C1C2=C(COC2=O)Nc2cc3c(cc21)OCO3 (centres undefined) | 89.1% (active)
C/C(=N\NC(=O)c1ccc2ccccc2c1)c1cccnc1 | -7.71% (inactive)
Cn1c(NC(=O)c2ccccc2)nc2ccccc21 | -0.44% (inactive)
CN(C(=O)CN1CCN(c2cc(-c3ccc(OCc4ccccc4)cc3)ncn2)CC1)c1ccccc1 | -17.3% (inactive)
CCOc1ccc(CCN2C(=S)N([C@@H](CC(C)C)CN3CCC[C@@H]3CN3C(=S)NC[C@@H]3Cc3ccc(O)cc3)C[C@@H]2CC(C)C)cc1 | 12.9% (inactive)
COc1ccc(CC(NC(C)=O)C(=O)NC2CCN(C(=O)C3CC3)CC2)cc1OC (centres undefined) | -0.652% (inactive)
CC(=O)NC1CCN(CC(=O)Nc2nccs2)CC1 | 4.49% (inactive)

Structure (SMILES) | inhibition
Cc1ccc(NC(=O)Cn2sc3ccccc3c2=O)cc1 | 4.93% (inactive)
COc1cc(Cn2c3ccc(NC(=O)CC(C)c4ccccc4)cc3c(=O)n2C)ccc1F (centres undefined) | -4.26% (inactive)
Cc1ccc(O)c(CNc2nc3ccccc3[nH]2)c1 | -2.01% (inactive)
CCC(CO)Oc1cc(NC(=O)c2cccc(F)c2)c2ncn(C(C)C)c2c1 (centres undefined) | -4.4% (inactive)
COc1ccc(OC)c(C(=O)NC2CCCc3c2cnn3-c2cc(C)cc(C)c2)c1 (centres undefined) | -9.82% (inactive)
CC(=O)Nc1cc(-c2ccccc2F)cn2c(-c3cccc(C(F)(F)F)c3)cnc12 | -25.4% (inactive)
COc1ccc(-c2ccc(C(=O)NC(C)C)c3occc23)c(C)c1 | -26.1% (inactive)
O=C(CN1C(=O)c2cccc3cccc1c23)Nc1ccccc1 | 2.82% (inactive)
NC1=CC(=O)C(=O)c2cccnc21 | -1.29% (inactive)
CCOC(=O)c1ccc(Nc2cc3ccccc3c(=O)[nH]2)cc1 | 9.05% (inactive)
Cc1ccccc1OS(=O)(=O)c1cccc([N+](=O)[O-])c1 | -0.237% (inactive)
CC(=O)Nc1ccc(CNc2nc(NCCN(C)C)nc3cc(-c4ccccc4)sc23)cc1 | -16% (inactive)
O[C@H]1C[C@H](c2ccc(Cl)cc2)N(Cc2cccs2)C[C@@H]1n1cc(C2CC2)nn1 | -12.7% (inactive)
CNc1cncc(-c2ccc(NS(C)(=O)=O)cc2)n1 | 21.1% (inactive)
COc1ccc(-c2ccc(Nc3ccc(S(=O)(=O)N4CCCC4)cc3)nn2)cc1OC | -7.98% (inactive)
CCOCC(=O)Nc1cc(OC)c(Cl)cc1OC | -3.02% (inactive)
COc1cccc(-c2cnc(OC(C)(C)C)nc2OC(C)(C)C)c1 | -0.006% (inactive)
O=C(CSCc1ccc(Br)cc1)Nc1ccc(S(=O)(=O)N2CCCCCC2)cc1 | -7.79% (inactive)
O=C(Nc1ccc2oc(-c3ccc4ccccc4c3)nc2c1)c1cccs1 | 52.2% (active)
O=C(O)c1ccc(N/N=C/c2cn(-c3ccccc3)nc2-c2cccs2)cc1 | -6.33% (inactive)
CC12CCC(=O)C=C1CCC1C2C(O)CC2(C)C1CCC2(O)C(O)CO (centres undefined) | 24% (inactive)
CCc1nn(-c2cc(Oc3cccc4ccccc34)nc(-c3ccccc3)n2)c(N)c1C#N | 53.3% (active)
CN(Cc1ccccc1)C(=O)CCC1CCN(C(=O)c2ccco2)CC1 | 132% (active)
COc1ccc(C2CC(c3ccccc3)=NN2C(=O)c2ccc(Cl)c([N+](=O)[O-])c2)cc1 (centres undefined) | 89.1% (active)
CCCCC[C@@H]1C=C(C(=O)OCC)[C@H](c2ccccc2)N1S(=O)(=O)c1ccc(C)cc1 | 3.46% (inactive)
CCOC(=O)c1cc(-c2sc(NC(=O)c3ccccc3)nc2C)n(Cc2ccccc2)n1 | -2.32% (inactive)
CC1(C(=O)Nc2cccc(Oc3ccccc3)c2)CCN1Cc1ccccc1Cl (centres undefined) | 1.11% (inactive)
